Source: a collection of fitness landscapes (doi:10.1016/j.celrep.2020.107928)
The full ranking holds about 81,000 sequences; the median of “one-hybrid fitness for binding NBS DNA” is about -0.1, and the highest 2% start at about 0.36. The entries come from a sample that favours the highest values as a whole.

B1: Caulobacter ParB omega fusion; a variant is named by its letters at X, in order, B8GW30 (parent)
chain: MESVVVGEPGMSEGRRGLGRGLSALLGEVDAAPAQAPGEQLGGSREAPIEILQRNPDQPRRTFREEDLEDLSNSIREKGVLQPILVRPSPDTAGEYQIVAGERAWRAAQRAGLKTVPIMVRELDDLAVLEIGIIENVQRADLNVLEEALSYKVLMEKFERTQENIAQTIGKSXSHVANXMRLLXLPDEVQSYLVSGELTAXHARAIAAAADPVALAKQIIEGGLSVRETEALARKAPNLSAGKSKGGRPPRVKDTDTQALESDLSSVLGLDVSIDHRGSTGTLTITYATLEQLDDLCNRLTRGI

Variants of: B1
Test: one-hybrid fitness for binding NBS DNA (the Noc-binding site; scaled: cognate 1, non-cognate 0); higher = stronger binding
Conditions: with NBS DNA site
Summary of the method: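 Bacterial one-hybrid selection in E. coli USO rpoZ- hisB- pyrF- with a HIS3 reporter carrying the site 19 bp from the promoter, screening Caulobacter ParB libraries with four specificity codons randomised (NNS). Cells grew 48 hours at 37°C on M9-minus-histidine plus 0.1 mM IPTG and 5 mM 3-AT. Plasmids before and after selection were Illumina-sequenced, three replicate libraries pooled, and variants under 10 reads dropped. Fitness is the log change in variant-to-wild-type read ratio, rescaled to cognate 1, non-cognate 0.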

| Variant | one-hybrid fitness for binding NBS DNA |
| --- | --- |
| LKMC | ≤ 0.2 |
| WIPG | ≤ 0.2 |
| IPHT | ≤ 0.2 |
| YLLF | ≤ 0.2 |
| SHQN | ≤ 0.2 |
| LRKG | ≤ 0.2 |
| QQKE | 0.335 |
| QQVH | ≤ 0.2 |
| QQKL | 0.327 |
| QQVD | ≤ 0.2 |
| QQKR | 1.1 |
| QQVR | 0.491 |
| AGDY | ≤ 0.2 |
| GMLG | ≤ 0.2 |
| RCVE | ≤ 0.2 |
| YVKV | ≤ 0.2 |
| QRYS | 0.646 |
| QRWN | ≤ 0.2 |
| QRYN | 0.319 |
| QRWS | 0.54 |
| QRRS | 0.787 |
| QRRN | 0.547 |
| QRRP | 0.359 |
| QRWP | ≤ 0.2 |
| QRRD | 0.356 |
| QRYP | ≤ 0.2 |

| Variant | one-hybrid fitness for binding NBS DNA |
| --- | --- |
| QRYD | 0.222 |
| NAHV | ≤ 0.2 |
| FSNM | ≤ 0.2 |
| SRRP | ≤ 0.2 |
| THHR | ≤ 0.2 |
| VCSD | ≤ 0.2 |
| WQLA | ≤ 0.2 |
| RTRG | 0.215 |
| CCQR | ≤ 0.2 |
| CVKA | ≤ 0.2 |
| MAIS | ≤ 0.2 |
| NATF | ≤ 0.2 |
| MAFC | ≤ 0.2 |
| ECWS | ≤ 0.2 |
| QCES | 0.301 |
| QREN | ≤ 0.2 |
| QRES | 0.469 |
| PSVG | ≤ 0.2 |
| QSCT | 0.386 |
| QHCT | 0.294 |
| QTCD | ≤ 0.2 |
| QICT | 0.266 |
| QCCT | 0.521 |
| QPCT | ≤ 0.2 |
| QTCH | 0.319 |
| QTCT | 0.571 |

| Variant | one-hybrid fitness for binding NBS DNA |
| --- | --- |
| QLCT | 0.345 |
| SKPI | ≤ 0.2 |
| DYFM | ≤ 0.2 |
| LNNN | ≤ 0.2 |
| EHQL | ≤ 0.2 |
| GRLL | ≤ 0.2 |
| SFYC | ≤ 0.2 |
| IRNN | ≤ 0.2 |
| MQRC | ≤ 0.2 |
| NLPG | ≤ 0.2 |
| QKVN | ≤ 0.2 |
| DKKR | ≤ 0.2 |
| QKVR | 0.423 |
| QKVS | 0.32 |
| QKKR | 1 |
| QKKF | 0.294 |
| NTIC | ≤ 0.2 |
| EQRE | ≤ 0.2 |
| TGAR | ≤ 0.2 |
| GMCV | ≤ 0.2 |
| RLHS | 0.462 |
| RMHD | ≤ 0.2 |
| RPHS | ≤ 0.2 |
| RLHH | ≤ 0.2 |
| RMHN | ≤ 0.2 |
| RMHS | 0.486 |

| Variant | one-hybrid fitness for binding NBS DNA |
| --- | --- |
| RSHH | ≤ 0.2 |
| RCHS | 0.577 |
| RSHP | ≤ 0.2 |
| RSHS | 0.47 |
| RFHS | 0.275 |
| RLHP | ≤ 0.2 |
| CMKS | ≤ 0.2 |
| HSMS | ≤ 0.2 |
| YEDC | ≤ 0.2 |
| VNHL | ≤ 0.2 |
| HDMN | ≤ 0.2 |
| VQAT | ≤ 0.2 |
| RKHD | ≤ 0.2 |
| RKHS | 0.624 |
| RAHS | 0.482 |
| RKHN | ≤ 0.2 |
| RAHN | ≤ 0.2 |
| RAHD | ≤ 0.2 |
| FLVC | ≤ 0.2 |
| LRGC | ≤ 0.2 |
| IPDS | ≤ 0.2 |
| QSHR | 0.578 |
| QWHR | 0.288 |
